In the supplement of paper PMC13094657:
Where a name gives a salt, the structure may show the parent alone. ± gives the standard deviation of the averaged measurements.

Test system: MDA-MB-231
Experiment: kynurenine production, fold change vs DMSO IFNg/TNF control; higher = more kynurenine produced (less inhibition)
Conditions: pre-treatment time: 18 h then 24 h IFNg/TNF
Summary of the method: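 After trichloroacetic acid and p-dimethylaminobenzaldehyde treatment, supernatants were read at 492 nm, with 0–100 μM standards. These came from MDA-MB-231 cells (7 × 10^4/well, 96-well plates) pre-treated 18 h with natural products in 0.1% DMSO and then exposed 24 h to IFNγ (1 U/ml) and TNF (6.25 ng/ml) at 37°C. Values for kynurenine production are fold changes over same-plate cytokine-stimulated vehicle wells, averaged over duplicate plates in the first screening round.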

| SMILES | kynurenine production |
| --- | --- |
| COc1cc2c(cc1OC)-c1c(OC)c(OC)cc3c1[C@H](C2)N(C)CC3 [(S)-Glaucine (Alkaloid purified from Papaver somniferum)] | 0.905 ± 0.052 |
| CC(=O)O[C@@]12C[C@@H](C)[C@@]3(O)[C@@H](C=C(CO)C[C@]4(O)C(=O)C(C)=C[C@@H]34)[C@@H]1C2(C)C [Prostratin] (compound dose: 10 uM) | 0.737 ± 0.025 |
| CC1=C(O)C(=O)C=C2C1=CC=C1[C@@]2(C)CC[C@@]2(C)[C@@H]3C[C@](C)(C(=O)O)CC[C@]3(C)CC[C@]12C [Tripterin] (compound dose: 10 uM) | 0.119 ± 0.017 |
| CN1[C@@H]2CC(O)C[C@H]1[C@@H]1O[C@@H]12 (some centres not stated) [Scopine] (compound dose: 10 uM) | 0.798 ± 0.03 |
| C[C@@]12C[C@@H](c3ccoc3)OC(=O)[C@@H]1CC[C@]1(C)[C@H]2[C@@H]2C=C[C@@]1(O)C(=O)O2 [Columbin] (compound dose: 10 uM) | 0.882 ± 0.2 |
| Cc1cc(O)c2c(=O)c3c(O)cc(O)c4c5c(O)cc(O)c6c(=O)c7c(O)cc(C)c8c1c2c(c34)c(c78)c65 [Hypericin] (compound dose: 10 uM) | 0.103 ± 0.063 |
| CN1[C@@H]2CC[C@H]1C[C@@H](OC(=O)C(CO)c1ccccc1)C2 (some centres not stated) [Atropine sulfate] (compound dose: 10 uM) | 0.795 ± 0.044 |
| COc1ccc2c3c1O[C@H]1CC(=O)C=C[C@@]31CCN(C)C2 [Galanthaminone] (compound dose: 10 uM) | 0.7845 ± 0.0068 |
| C=C1[C@@H]2CC[C@H]3[C@]4(C)C[C@H](O[C@@H]5O[C@H](CO)[C@@H](OS(=O)(=O)O)[C@H](OS(=O)(=O)O)[C@H]5OC(=O)CC(C)C)CC(C(=O)O)(C(=O)O)[C@H]4CC[C@]3(C2)[C@H]1O [Carboxyatractyloside (dipotassium)] (compound dose: 10 uM) | 0.825 ± 0.43 |
| COc1cc(C2OCC3C(c4cc(OC)c(O[C@@H]5O[C@H](CO)[C@@H](O)[C@H](O)[C@H]5O)c(OC)c4)OCC23)cc(OC)c1O[C@H]1O[C@@H](CO)[C@H](O)[C@@H](O)[C@@H]1O (some centres not stated) [Eleutheroside E] (compound dose: 10 uM) | 0.784 ± 0.071 |
| C=C1[C@@H]2CCC3[C@@](CC[C@@H]4[C@H](C(=O)O)C[C@@H](O[C@@H]5O[C@H](CO)[C@@H](OS(=O)(=O)O)[C@H](OS(=O)(=O)O)[C@H]5OC(=O)CC(C)C)C[C@@]34C)(C2)[C@@H]1O (some centres not stated) [Atractyloside (potassium salt)] (compound dose: 10 uM) | 0.945 ± 0.02 |
| O=C(O)c1ccc(=O)[nH]c1 [6-hydroxynicotinic acid] (compound dose: 10 uM) | 0.973 ± 0.098 |
| C[C@@H]1CC[C@@]2(OC1)O[C@H]1C[C@H]3[C@@H]4CC=C5C[C@@H](O[C@@H]6O[C@H](CO)[C@@H](O[C@@H]7O[C@@H](C)[C@H](O[C@@H]8O[C@@H](C)[C@H](O)[C@@H](O)[C@H]8O)[C@@H](O)[C@H]7O)[C@H](O)[C@H]6O[C@@H]6O[C@@H](C)[C@H](O)[C@@H](O)[C@H]6O)CC[C@]5(C)[C@H]4CC[C@]3(C)[C@H]1[C@@H]2C [Formosanin C] (compound dose: 10 uM) | 0.125 ± 0.075 |
| CC(=O)OC(C)(C)/C=C/C(=O)[C@](C)(O)[C@H]1[C@H](O)C[C@@]2(C)[C@@H]3CC=C4[C@@H](C=C(O)C(=O)C4(C)C)[C@]3(C)C(=O)C[C@]12C [Cucurbitacin E] (compound dose: 10 uM) | 0.19 ± 0.034 |
| COc1cc(C[C@H]2C(=O)OC[C@@H]2Cc2ccc3c(c2)OCO3)cc(OC)c1OC [Yatein] (compound dose: 10 uM) | 0.843 ± 0.035 |
| C=C1[C@H](OC(=O)c2ccccc2)C[C@H]2[C@@H](/C=C(\C)C(=O)[C@@]3(OC(C)=O)C[C@H](C)[C@H](OC(=O)c4ccccc4)[C@@H]3[C@H]1OC(C)=O)C2(C)C [Euphorbia factor L2] (compound dose: 10 uM) | 0.384 ± 0.048 |
| COc1cc2c(cc1OC)-c1c3c(cc4c1[C@H](C2)N(C)CC4)OCO3 [Dicentrine] (compound dose: 10 uM) | 0.432 ± 0.0093 |
| CC(=O)OC[C@]12[C@H](OC(C)=O)[C@H](OC(C)=O)[C@@H]3[C@@H](OC(C)=O)[C@@]14O[C@@]3(C)COC(=O)c1cccnc1CCC(C)C(=O)O[C@@H]([C@H](OC(=O)c1ccco1)[C@@H]2OC(C)=O)[C@]4(C)O (some centres not stated) [Wilforgine] (compound dose: 10 uM) | 1.04 ± 0.077 |
| CC(C)[C@]12O[C@H]1[C@@H]1O[C@]13[C@]1(O[C@H]1C[C@H]1C4=C(CC[C@@]13C)C(=O)OC4)[C@@H]2O [Triptolide] (compound dose: 10 uM) | 0.152 ± 0.021 |
| CC(C)C1=CC(=O)[C@@](C)(C2[C@H](O)C[C@@]3(C)[C@@H]4CC=C5[C@@H](CC[C@@H](OC6OCC(O)C(O)C6OC6OC(C)C(O)C(O)C6O)C5(C)C)[C@]4(C)C(=O)C[C@]23C)O1 (some centres not stated) [Picfeltarraenin IA] (compound dose: 10 uM) | 0.901 ± 0.11 |
| CCCC(=O)O[C@@H]1[C@@H](C)[C@@]2(O)[C@@H](C=C(CO)C[C@]3(O)C(=O)C(C)=C[C@@H]23)[C@@H]2C(C)(C)[C@]12OC(=O)CCC [Phorbol 12,13-Dibutyrate] (compound dose: 10 uM) | 0.781 ± 0.034 |
| C=C1[C@H](OC(C)=O)[C@@H](OC(=O)c2ccccc2)[C@@H](OC(C)=O)C(C)(C)[C@H]2O[C@](O)([C@@H](C)C2=O)[C@@]2(OC(C)=O)C[C@H](C)[C@H](OC(C)=O)[C@@H]2[C@H]1OC(C)=O [Kansuinine A] (compound dose: 10 uM) | 0.709 ± 0.031 |
| CC1=C2[C@H]3OC(=O)[C@@H](C)[C@@H]3CC[C@@]2(C)C=CC1=O [Santonin] (compound dose: 10 uM) | 1.02 ± 0.023 |
| CC(=O)O[C@H]1[C@H]2[C@@H](OC(=O)Cc3ccccc3)[C@@H](C)C[C@]2(OC(C)=O)C(=O)/C(C)=C/[C@@H]2[C@H](CC[C@@]13CO3)C2(C)C [Euphorbiasteroid] (compound dose: 10 uM) | 0.997 ± 0.02 |
| CC1=C[C@H]2[C@@]3(O)[C@H](C)[C@@H](O)[C@]4(O)[C@H]([C@@H]3C=C(CO)C[C@]2(O)C1=O)C4(C)C [Phorbol] (compound dose: 10 uM) | 0.894 ± 0.041 |
| CC(C)c1ccc2c(c1O)CC[C@H]1C3=C(CC[C@]21C)C(=O)OC3 [Triptophenolide] (compound dose: 10 uM) | 0.815 ± 0.17 |
| CC(=O)O[C@H]1C[C@H](O[C@H]2[C@@H](O)C[C@H](O[C@H]3[C@@H](O)C[C@H](O[C@H]4CC[C@@]5(C)[C@H](CC[C@@H]6[C@@H]5C[C@@H](O)[C@]5(C)[C@@H](C7=CC(=O)OC7)CC[C@]65O)C4)O[C@@H]3C)O[C@@H]2C)O[C@H](C)[C@H]1O[C@@H]1O[C@H](CO)[C@@H](O)[C@H](O)[C@H]1O [Lanatoside C] (compound dose: 10 uM) | 0.149 ± 0.015 |
